1 sequence from paper PMC7862700, “An all-to-all approach to the identification of sequence-specific readers for epigenetic DNA modifications on cytosine” can be followed below.

Common to all, as to test: DAPPL (digital affinity profiling via proximity ligation, sequencing); 10 mM Tris-HCl pH 7.5, 50 mM NaCl, 1 mM DTT, 4% glycerol, room temperature, 30 min; GST-TFs on glutathione beads, 16-mer random dsDNA library, 0.1% formaldehyde crosslink after washing; high values mean tight binding
Common to all, as to conditions: protein: recombinant; tags: N-terminal GST; dsDNA, one strand shown

One experiment has as its target T1, FLI1 (Homo sapiens, UniProt Q01543 1-452).
T1 sequence: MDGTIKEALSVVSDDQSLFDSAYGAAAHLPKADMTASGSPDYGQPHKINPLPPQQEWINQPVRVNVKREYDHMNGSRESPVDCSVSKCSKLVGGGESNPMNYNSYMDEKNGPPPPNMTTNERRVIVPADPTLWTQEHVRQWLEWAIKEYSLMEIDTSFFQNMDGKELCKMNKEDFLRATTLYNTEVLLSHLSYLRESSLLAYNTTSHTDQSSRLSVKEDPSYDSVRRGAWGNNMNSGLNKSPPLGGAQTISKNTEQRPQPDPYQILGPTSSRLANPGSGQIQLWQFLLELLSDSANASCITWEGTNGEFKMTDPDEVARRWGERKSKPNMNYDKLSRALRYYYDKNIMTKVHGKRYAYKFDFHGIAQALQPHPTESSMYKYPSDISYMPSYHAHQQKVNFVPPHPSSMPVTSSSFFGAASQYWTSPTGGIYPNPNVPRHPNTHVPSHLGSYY
The method in brief:
(§1)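 Human transcription factors were made in yeast as GST fusions, captured on glutathione beads and barcoded with DNA. With a tag-only sample included, the pool was incubated with 200 nmole of a random double-stranded 16-mer DNA library in Tris/NaCl/DTT/glycerol buffer at room temperature for 30 min, then crosslinked with 0.1% formaldehyde after washing, ligated by proximity, amplified and sequenced. For binding signal, each hexamer's read frequency for a factor is divided by its frequency for the tag-only sample.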

The target of another experiment is T2, ELK1 (Homo sapiens, UniProt P19419 1-428).
T2 sequence: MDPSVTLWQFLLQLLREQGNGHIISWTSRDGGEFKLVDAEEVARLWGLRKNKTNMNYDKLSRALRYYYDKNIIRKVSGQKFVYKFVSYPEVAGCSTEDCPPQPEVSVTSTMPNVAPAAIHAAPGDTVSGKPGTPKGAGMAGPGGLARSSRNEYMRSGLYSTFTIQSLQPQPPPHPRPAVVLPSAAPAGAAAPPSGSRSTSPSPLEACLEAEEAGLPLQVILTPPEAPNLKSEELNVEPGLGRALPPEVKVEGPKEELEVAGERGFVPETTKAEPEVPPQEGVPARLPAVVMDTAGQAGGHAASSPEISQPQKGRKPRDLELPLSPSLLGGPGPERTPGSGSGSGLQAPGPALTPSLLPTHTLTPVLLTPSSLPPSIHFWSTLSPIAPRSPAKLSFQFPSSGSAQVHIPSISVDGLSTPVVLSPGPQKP
The method in brief:
as §1

Another experiment addresses T3, GABPA (Homo sapiens, UniProt Q06546 1-454).
T3 sequence: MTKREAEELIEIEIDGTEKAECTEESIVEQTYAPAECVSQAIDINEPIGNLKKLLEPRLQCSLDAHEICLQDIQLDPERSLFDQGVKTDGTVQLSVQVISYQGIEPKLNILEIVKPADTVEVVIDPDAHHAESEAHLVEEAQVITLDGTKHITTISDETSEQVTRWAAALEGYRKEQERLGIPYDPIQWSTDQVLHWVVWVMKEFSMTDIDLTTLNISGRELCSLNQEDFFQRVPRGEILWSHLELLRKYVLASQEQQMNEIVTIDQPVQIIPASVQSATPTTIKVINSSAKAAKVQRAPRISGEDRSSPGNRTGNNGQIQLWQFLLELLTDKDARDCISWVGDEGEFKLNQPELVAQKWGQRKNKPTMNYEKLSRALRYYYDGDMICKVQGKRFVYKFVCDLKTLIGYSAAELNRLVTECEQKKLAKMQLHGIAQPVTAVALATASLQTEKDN
The method in brief:
as §1

The target in the next experiment is T4, ERG (Homo sapiens, UniProt P11308 1-479).
T4 sequence: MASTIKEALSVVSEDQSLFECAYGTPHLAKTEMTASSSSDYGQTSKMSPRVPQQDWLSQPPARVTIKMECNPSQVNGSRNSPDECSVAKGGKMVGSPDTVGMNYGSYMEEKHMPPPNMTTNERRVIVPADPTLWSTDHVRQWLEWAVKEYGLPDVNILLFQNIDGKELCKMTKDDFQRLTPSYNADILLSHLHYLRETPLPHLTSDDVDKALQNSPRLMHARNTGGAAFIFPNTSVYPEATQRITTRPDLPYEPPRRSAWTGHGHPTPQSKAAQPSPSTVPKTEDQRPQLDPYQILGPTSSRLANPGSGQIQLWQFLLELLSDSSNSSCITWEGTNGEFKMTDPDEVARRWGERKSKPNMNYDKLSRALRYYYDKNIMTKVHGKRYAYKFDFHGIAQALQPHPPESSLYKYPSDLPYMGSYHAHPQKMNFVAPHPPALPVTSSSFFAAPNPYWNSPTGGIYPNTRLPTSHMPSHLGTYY
The essentials:
as §1

The target in the next experiment is ELF1 (Homo sapiens, UniProt P32519 1-619). The method in brief: as §1
The next experiment addresses T5, EHF (Homo sapiens, UniProt Q9NZC4 1-300).
T5 sequence: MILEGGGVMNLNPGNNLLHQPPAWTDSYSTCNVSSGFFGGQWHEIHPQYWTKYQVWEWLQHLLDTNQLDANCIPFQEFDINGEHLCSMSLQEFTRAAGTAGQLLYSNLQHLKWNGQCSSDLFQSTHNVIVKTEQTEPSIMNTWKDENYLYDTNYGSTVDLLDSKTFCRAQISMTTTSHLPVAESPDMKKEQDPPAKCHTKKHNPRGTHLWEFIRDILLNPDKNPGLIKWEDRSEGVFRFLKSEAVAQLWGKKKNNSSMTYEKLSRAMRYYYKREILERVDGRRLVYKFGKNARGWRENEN
The essentials: as §1

Another experiment deals with SPIB (Homo sapiens, UniProt Q01892 1-262). The essentials:
as §1

The next experiment deals with T6, ELK3 (Homo sapiens, UniProt P41970 1-407).
T6 sequence: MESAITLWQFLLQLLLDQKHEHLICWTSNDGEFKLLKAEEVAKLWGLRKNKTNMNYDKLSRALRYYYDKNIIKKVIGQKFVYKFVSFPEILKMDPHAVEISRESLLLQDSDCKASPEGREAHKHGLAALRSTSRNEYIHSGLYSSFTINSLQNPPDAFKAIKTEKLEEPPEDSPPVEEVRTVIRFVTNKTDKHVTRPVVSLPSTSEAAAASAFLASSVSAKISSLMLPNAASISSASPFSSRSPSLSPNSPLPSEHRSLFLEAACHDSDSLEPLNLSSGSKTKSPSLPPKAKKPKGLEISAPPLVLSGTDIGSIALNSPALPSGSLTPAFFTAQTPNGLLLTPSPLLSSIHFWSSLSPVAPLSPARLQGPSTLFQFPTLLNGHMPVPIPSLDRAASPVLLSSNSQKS
The method in brief:
as §1

For another experiment, the target named is T7, SPIC (Homo sapiens, UniProt Q8N5J4 1-248).
T7 sequence: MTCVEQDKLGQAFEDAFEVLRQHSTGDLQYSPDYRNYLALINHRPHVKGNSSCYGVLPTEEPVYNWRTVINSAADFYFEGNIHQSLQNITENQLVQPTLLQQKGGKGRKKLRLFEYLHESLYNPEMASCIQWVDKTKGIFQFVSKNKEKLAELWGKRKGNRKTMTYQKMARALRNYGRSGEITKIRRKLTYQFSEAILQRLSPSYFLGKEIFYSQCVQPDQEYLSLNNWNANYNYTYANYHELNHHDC
The essentials:
as §1

In another experiment the target is ELF4 (Homo sapiens, UniProt Q99607 1-663). The method in brief: as §1
For another experiment, the target named is T8, ELK4 (Homo sapiens, UniProt P28324-2 1-405).
T8 sequence: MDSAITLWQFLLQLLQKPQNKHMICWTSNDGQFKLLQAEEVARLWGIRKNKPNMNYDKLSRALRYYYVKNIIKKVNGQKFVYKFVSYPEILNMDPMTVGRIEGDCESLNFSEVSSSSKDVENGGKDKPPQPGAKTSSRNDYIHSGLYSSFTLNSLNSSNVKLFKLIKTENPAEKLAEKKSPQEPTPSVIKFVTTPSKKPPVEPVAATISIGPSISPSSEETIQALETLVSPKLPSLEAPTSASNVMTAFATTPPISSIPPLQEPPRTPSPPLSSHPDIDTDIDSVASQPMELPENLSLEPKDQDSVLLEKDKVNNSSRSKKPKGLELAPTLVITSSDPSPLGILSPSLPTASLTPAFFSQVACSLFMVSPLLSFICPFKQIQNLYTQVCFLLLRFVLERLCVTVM
The method in brief:
as §1

The target of another experiment is T9, ETV2 (Homo sapiens, UniProt O00321 1-342).
T9 sequence: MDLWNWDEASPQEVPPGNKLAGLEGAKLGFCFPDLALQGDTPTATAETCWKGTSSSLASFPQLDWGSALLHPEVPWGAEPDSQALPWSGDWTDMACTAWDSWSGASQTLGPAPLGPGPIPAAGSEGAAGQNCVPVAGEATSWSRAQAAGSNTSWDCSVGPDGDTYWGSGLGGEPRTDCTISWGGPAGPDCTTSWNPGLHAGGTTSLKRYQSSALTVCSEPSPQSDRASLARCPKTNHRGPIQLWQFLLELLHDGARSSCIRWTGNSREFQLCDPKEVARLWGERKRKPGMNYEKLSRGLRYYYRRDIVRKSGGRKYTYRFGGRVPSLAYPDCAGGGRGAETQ
The essentials:
as §1

The target in another experiment is ETV1 (Homo sapiens, UniProt P50549 1-477). The essentials: as §1
In a further experiment the target is T10, ERF (Homo sapiens, UniProt P50548 1-548).
T10 sequence: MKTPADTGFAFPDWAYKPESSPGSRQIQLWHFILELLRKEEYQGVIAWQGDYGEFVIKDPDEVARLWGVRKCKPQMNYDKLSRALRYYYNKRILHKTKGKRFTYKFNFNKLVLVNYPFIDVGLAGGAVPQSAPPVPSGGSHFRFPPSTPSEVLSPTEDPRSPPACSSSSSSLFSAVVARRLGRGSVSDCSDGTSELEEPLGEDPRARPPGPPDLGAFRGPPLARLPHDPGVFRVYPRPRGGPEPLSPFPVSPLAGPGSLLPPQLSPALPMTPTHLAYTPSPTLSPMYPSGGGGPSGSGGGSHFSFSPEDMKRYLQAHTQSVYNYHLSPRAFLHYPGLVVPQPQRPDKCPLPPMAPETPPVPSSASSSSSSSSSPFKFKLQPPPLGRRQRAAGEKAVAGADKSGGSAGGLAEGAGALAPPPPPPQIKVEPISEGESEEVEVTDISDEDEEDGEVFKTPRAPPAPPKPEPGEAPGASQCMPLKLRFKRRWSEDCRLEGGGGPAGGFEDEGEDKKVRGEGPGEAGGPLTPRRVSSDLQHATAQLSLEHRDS
The method in brief: as §1

The target in the next experiment is T11, ETV7 (Homo sapiens, UniProt Q9Y603 1-341).
T11 sequence: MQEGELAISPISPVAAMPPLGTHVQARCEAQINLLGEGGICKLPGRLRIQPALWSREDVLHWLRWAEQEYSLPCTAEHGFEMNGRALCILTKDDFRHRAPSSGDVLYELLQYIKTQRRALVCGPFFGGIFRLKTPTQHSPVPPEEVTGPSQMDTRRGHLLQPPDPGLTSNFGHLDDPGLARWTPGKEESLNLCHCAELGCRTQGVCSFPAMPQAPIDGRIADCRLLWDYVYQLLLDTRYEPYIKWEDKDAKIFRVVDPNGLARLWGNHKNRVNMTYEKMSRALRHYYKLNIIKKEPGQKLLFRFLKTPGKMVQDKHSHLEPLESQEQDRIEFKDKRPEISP
The essentials: as §1

The target of a further experiment is T12, ETV3 (Homo sapiens, UniProt P41162-2 1-143).
T12 sequence: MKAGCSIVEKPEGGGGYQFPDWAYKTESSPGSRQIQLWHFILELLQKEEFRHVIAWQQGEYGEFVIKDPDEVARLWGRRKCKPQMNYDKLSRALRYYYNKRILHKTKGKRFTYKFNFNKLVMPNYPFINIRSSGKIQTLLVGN
The essentials: as §1

In another experiment the target is ETV6 (Homo sapiens, UniProt P41212 1-452). The essentials: as §1
ETV6, sequence (P41212 whole entry): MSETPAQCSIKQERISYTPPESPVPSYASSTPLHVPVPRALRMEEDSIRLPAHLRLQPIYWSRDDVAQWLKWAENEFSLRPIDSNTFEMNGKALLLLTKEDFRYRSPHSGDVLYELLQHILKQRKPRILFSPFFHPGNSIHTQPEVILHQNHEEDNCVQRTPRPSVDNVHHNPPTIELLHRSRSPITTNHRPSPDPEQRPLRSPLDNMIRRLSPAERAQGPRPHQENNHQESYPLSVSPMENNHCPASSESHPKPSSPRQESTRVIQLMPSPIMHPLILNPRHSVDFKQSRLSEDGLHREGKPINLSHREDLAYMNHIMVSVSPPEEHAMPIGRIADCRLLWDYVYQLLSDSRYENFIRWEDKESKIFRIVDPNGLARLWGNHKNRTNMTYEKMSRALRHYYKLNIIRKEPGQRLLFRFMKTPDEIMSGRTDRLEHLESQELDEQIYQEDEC

ETV1, sequence (P50549 whole entry): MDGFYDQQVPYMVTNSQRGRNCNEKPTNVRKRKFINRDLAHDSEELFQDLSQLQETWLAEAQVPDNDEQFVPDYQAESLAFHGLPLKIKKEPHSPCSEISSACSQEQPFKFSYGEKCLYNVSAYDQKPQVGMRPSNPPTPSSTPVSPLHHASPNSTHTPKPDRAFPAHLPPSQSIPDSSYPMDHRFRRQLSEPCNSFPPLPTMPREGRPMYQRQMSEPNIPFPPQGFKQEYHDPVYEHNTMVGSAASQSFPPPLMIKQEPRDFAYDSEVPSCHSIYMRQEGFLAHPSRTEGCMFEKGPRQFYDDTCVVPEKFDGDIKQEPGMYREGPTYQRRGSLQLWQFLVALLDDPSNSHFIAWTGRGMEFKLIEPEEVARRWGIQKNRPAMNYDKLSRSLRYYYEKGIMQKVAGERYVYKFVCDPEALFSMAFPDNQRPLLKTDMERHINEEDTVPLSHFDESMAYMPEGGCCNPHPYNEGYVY
SPIB, sequence (Q01892 whole entry): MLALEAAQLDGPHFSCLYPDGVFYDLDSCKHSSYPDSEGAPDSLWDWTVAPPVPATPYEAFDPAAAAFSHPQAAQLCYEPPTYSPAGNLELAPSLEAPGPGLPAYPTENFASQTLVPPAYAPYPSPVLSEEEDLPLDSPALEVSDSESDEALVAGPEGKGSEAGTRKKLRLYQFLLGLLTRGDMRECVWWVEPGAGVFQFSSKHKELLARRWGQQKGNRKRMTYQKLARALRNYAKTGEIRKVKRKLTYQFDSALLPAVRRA
ELF1, sequence (P32519 whole entry): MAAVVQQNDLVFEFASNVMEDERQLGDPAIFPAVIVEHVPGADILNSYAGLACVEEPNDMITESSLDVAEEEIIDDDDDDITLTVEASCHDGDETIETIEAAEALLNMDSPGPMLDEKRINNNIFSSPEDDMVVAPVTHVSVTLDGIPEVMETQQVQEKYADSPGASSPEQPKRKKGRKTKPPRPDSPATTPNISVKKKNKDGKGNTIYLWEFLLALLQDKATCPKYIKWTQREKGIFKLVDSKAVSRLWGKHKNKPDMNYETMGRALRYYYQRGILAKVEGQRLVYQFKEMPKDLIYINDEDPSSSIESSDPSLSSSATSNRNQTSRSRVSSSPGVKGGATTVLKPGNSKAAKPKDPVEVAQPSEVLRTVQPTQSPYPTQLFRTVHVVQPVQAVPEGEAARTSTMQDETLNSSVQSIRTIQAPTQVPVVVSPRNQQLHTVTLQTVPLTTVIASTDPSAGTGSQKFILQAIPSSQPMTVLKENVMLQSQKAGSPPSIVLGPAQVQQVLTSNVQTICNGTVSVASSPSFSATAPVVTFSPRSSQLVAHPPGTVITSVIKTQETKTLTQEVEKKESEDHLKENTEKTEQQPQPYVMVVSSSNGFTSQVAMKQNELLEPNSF
ELF4, sequence (Q99607 whole entry): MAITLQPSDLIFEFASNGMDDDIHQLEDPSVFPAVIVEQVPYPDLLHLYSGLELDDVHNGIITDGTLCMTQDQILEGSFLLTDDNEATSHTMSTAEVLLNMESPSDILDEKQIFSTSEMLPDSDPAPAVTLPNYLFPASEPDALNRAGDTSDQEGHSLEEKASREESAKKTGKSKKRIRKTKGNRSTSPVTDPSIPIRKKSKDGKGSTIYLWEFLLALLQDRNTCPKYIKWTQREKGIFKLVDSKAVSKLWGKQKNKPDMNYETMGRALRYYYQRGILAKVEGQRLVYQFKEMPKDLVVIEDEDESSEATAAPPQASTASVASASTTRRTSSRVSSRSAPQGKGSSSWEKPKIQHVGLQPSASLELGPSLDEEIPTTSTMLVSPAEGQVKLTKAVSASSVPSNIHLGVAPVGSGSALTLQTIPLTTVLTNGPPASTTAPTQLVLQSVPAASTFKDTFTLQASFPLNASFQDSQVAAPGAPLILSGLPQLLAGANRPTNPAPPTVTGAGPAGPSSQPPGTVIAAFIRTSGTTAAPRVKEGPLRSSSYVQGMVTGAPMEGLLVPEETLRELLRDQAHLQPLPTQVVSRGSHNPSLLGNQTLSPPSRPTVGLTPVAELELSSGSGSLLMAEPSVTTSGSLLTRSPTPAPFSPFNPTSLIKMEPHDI

As to ACCACG, the binding signal with FLI1 is 1.14 fold enrichment (6-mer frequency, TF over GST control); with ELK1 it was 1.16 fold enrichment (6-mer frequency, TF over GST control); in the experiment with GABPA, 1.09 fold enrichment (6-mer frequency, TF over GST control); in the experiment with ERG it was 1.06 fold enrichment (6-mer frequency, TF over GST control); with ELF1 it was 1.18 fold enrichment (6-mer frequency, TF over GST control); with EHF, 1.04 fold enrichment (6-mer frequency, TF over GST control). For the same sequence, the binding signal in the experiment with SPIB was 1.04 fold enrichment (6-mer frequency, TF over GST control); in the experiment with ELK3, 1.08 fold enrichment (6-mer frequency, TF over GST control); with SPIC, 1.08 fold enrichment (6-mer frequency, TF over GST control); with ELF4, 1.05 fold enrichment (6-mer frequency, TF over GST control); with ELK4, 1.11 fold enrichment (6-mer frequency, TF over GST control); with ETV2, 1.09 fold enrichment (6-mer frequency, TF over GST control). For the same sequence, the binding signal with ETV1 is 1.05 fold enrichment (6-mer frequency, TF over GST control); with ERF it was 1.03 fold enrichment (6-mer frequency, TF over GST control); with ETV7 it was 1.04 fold enrichment (6-mer frequency, TF over GST control); with ETV3, 1.04 fold enrichment (6-mer frequency, TF over GST control); in the experiment with ETV6 it was 1.02 fold enrichment (6-mer frequency, TF over GST control).
